Data from the supplement of paper PMC11732987, “Enantioselective OTUD7B fragment discovery through chemoproteomics screening and high-throughput optimisation” (Communications Chemistry, 2025).

Experiments:
Assay in all cases: log2 ratio of Biotin-Ahx-Ub-VS probe labelling (compound/DMSO); higher = less target engagement, active = hit call of the paper (q ≤ 0.05, log2 ratio ≤ -1)
Conditions in all cases: treatment time: 3 h
[1] = compound: CCC1N(CCc2sccc12)C(=O)CCl
Method in brief: (§1)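 HEK293T lysate (495 µg per sample, in Tris/CHAPS/IGEPAL buffer with protease inhibitors) was exposed in triplicate to compound at 50 or 200 µM, or to DMSO, for 3 h, then to Biotin-Ahx-Ub-VS (0.5 µM final) for 1 h. The labelled DUBs were enriched on NeutrAvidin, digested with LysC and trypsin, and analysed by diaPASEF LC-MS/MS. Average base-two log ratios of compound over DMSO came from median-normalised label-free quantities by unpaired t-test. Only proteins with at least 2 unique peptides were used.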

[2] = compound: CN1c2ccccc2C(CS1(=O)=O)NC(=O)CCl
Method in brief: as §1

[3] = compound: Cl.ClCC(=O)N1CCc2ncncc2C1
Method in brief: as §1

[4] = compound: Cl.Cn1ncc2C(CCCc12)NC(=O)CCl
Method in brief: as §1

[5] = compound: ClCC(=O)NC1CCOc2ccccc12
Method in brief: as §1

[6] = compound: ClCC(=O)NC1CCCc2ccccc12
Method in brief: (§2)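 Values are average ratios of compound to vehicle from an unpaired t-test, limited to proteins with at least two unique peptides. HEK293T lysate (495 µg per sample, in Tris/CHAPS/IGEPAL buffer with protease inhibitors) was exposed in triplicate to a concentration series of compound or to vehicle for 3 h, then to Biotin-Ahx-Ub-VS at 0.5 µM final for 1 h. Labelled deubiquitinases were enriched on NeutrAvidin, digested with LysC and trypsin, and analysed by diaPASEF LC-MS/MS. Ratios are given on a log2 scale from Spectronaut label-free protein quantities normalised to the global median.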

[7] = compound: ClCC(=O)N[C@@H]1CCCc2ccccc12
Method in brief: as §2

[8] = compound: ClCC(=O)N[C@H]1CCCc2ccccc12
Method in brief: as §2

[9] = compound: CCC1N(CCc2cc(OC)c(Cl)cc12)C(=O)CCl
Method in brief: as §1

[10] = compound: CCCC1N(CCc2cc(OC)c(OC)cc12)C(=O)CCl
Method in brief: as §1

[11] = compound: CN(Cc1cccc(Br)c1)C(=O)CCl
Method in brief: as §1

[12] = compound: CN(Cc1cccc(OCc2ccccc2C)c1)C(=O)CCl
Method in brief: as §1

[13] = compound: CN(Cc1ccccc1)C(=O)CCl
Method in brief: as §1

[14] = compound: COc1ccc(CN(C)C(=O)CCl)cc1
Method in brief: as §1

[15] = compound: COc1cccc(CN(CCCc2ccccc2)C(=O)CCl)c1
Method in brief: as §1

[16] = compound: ClCC(=O)N1CCc2cc(Cl)c(Cl)cc2C1
Method in brief: as §1

[17] = compound: ClCC(=O)N1CCc2nc(ncc2C1)-c1ccccc1
Method in brief: as §1

[18] = compound: ClCC(=O)N1CCc2nocc2C1
Method in brief: as §1

[19] = compound: ClCC(=O)N1CCc2scc(Br)c2C1
Method in brief: as §1

[20] = compound: ClCC(=O)NC(C1CCCC1)c1cccs1
Method in brief: as §1

Measured: log2 ratio of Biotin-Ahx-Ub-VS probe labelling

UCHL1 (UniProt P09936)
Sequence of UniProt P09936 (P09936 whole entry, looked up): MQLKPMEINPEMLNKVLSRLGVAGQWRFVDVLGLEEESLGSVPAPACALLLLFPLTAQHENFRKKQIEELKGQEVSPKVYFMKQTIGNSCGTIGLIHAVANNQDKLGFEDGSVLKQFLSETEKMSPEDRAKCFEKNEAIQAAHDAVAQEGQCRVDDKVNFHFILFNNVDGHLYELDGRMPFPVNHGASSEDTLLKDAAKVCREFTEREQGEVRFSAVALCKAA
inactive: [1]; compound concentration: 50uM -0.0927 | [1]; compound concentration: 200uM 0.068 | [2]; compound concentration: 50uM -0.207 | [2]; compound concentration: 200uM -0.242 | [3]; compound concentration: 50uM -0.16 | [3]; compound concentration: 200uM -0.504 | [4]; compound concentration: 50uM -0.114 | [4]; compound concentration: 200uM 0.145 | [5]; compound concentration: 50uM 0.105 | [5]; compound concentration: 200uM 0.0647 | [6]; compound concentration: 0.78uM -0.218 | [6]; compound concentration: 1.56uM -0.0576 | [6]; compound concentration: 3.13uM -0.283 | [6]; compound concentration: 6.25uM -0.158 | [6]; compound concentration: 12.5uM -0.19 | [6]; compound concentration: 25uM -0.341 | [6]; compound concentration: 50uM -0.22 | [6]; compound concentration: 100uM -0.163 | [6]; compound concentration: 200uM -0.254 | [7]; compound concentration: 0.78uM -0.29 | [7]; compound concentration: 1.56uM -0.214 | [7]; compound concentration: 3.13uM -0.161 | [7]; compound concentration: 6.25uM -0.154 | [7]; compound concentration: 12.5uM -0.211 | [7]; compound concentration: 25uM -0.116 | [7]; compound concentration: 50uM -0.259 | [7]; compound concentration: 100uM -0.155 | [7]; compound concentration: 200uM -0.0847 | [8]; compound concentration: 0.78uM -0.211 | [8]; compound concentration: 1.56uM -0.304 | [8]; compound concentration: 3.13uM -0.239 | [8]; compound concentration: 6.25uM -0.187 | [8]; compound concentration: 12.5uM -0.239 | [8]; compound concentration: 25uM -0.196 | [8]; compound concentration: 50uM -0.16 | [8]; compound concentration: 100uM -0.204 | [8]; compound concentration: 200uM -0.267 | [9]; compound concentration: 50uM 0.0838 | [9]; compound concentration: 200uM 0.00983 | [10]; compound concentration: 50uM -0.262 | [10]; compound concentration: 200uM -0.45 | [11]; compound concentration: 50uM -0.0723 | [11]; compound concentration: 200uM 0.424 | [12]; compound concentration: 50uM -0.437 | [12]; compound concentration: 200uM -0.268 | [13]; compound concentration: 50uM -0.373 | [13]; compound concentration: 200uM -0.192 | [14]; compound concentration: 50uM -0.293 | [14]; compound concentration: 200uM 0.0271 | [15]; compound concentration: 50uM 0.0165 | [15]; compound concentration: 200uM 0.0676 | [16]; compound concentration: 50uM 0.153 | [16]; compound concentration: 200uM -0.0523 | [17]; compound concentration: 50uM 0.109 | [17]; compound concentration: 200uM -0.0372 | [18]; compound concentration: 50uM -0.379 | [18]; compound concentration: 200uM -0.3 | [19]; compound concentration: 50uM -0.0189 | [19]; compound concentration: 200uM -0.0895 | [20]; compound concentration: 50uM -0.0993 | [20]; compound concentration: 200uM -0.00199

VCPIP1 (UniProt Q96JH7)
Sequence of UniProt Q96JH7 (Q96JH7 whole entry): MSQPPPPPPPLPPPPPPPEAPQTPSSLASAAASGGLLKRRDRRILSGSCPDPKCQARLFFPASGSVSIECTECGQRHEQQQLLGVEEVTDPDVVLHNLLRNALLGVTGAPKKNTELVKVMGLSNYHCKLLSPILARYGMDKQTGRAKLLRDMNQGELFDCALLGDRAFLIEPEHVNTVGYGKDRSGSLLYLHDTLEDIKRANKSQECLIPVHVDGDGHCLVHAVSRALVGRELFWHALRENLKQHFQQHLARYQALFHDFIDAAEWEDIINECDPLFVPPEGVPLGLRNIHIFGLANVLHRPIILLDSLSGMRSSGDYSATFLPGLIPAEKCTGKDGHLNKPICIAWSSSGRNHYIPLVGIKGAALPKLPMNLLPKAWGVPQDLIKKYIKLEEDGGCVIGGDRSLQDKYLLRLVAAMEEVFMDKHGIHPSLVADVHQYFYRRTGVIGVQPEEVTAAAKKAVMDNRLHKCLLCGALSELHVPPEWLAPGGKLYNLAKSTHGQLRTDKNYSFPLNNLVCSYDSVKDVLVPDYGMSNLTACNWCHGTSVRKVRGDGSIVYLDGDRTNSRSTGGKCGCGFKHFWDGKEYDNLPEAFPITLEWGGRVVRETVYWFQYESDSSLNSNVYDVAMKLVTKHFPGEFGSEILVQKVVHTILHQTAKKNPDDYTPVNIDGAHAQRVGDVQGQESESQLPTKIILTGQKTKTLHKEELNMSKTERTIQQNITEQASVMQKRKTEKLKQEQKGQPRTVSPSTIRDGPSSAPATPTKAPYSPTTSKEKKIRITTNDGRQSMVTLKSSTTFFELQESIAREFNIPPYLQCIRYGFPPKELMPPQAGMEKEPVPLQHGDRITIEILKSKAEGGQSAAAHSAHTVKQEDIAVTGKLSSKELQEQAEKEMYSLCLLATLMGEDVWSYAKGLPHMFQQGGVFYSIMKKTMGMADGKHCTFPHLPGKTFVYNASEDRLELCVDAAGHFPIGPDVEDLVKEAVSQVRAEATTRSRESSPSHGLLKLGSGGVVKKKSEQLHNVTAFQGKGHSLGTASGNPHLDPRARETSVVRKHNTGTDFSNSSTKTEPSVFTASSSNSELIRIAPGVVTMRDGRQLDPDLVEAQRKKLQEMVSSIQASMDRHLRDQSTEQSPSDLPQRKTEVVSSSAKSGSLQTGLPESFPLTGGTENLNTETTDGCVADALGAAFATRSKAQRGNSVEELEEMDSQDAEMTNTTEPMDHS
inactive: [1]; compound concentration: 50uM -0.0812 | [1]; compound concentration: 200uM -0.216 | [2]; compound concentration: 50uM -0.772 | [3]; compound concentration: 50uM -0.0798 | [3]; compound concentration: 200uM -0.257 | [4]; compound concentration: 50uM -0.273 | [4]; compound concentration: 200uM -0.459 | [5]; compound concentration: 50uM -0.59 | [5]; compound concentration: 200uM -0.809 | [6]; compound concentration: 0.78uM -0.0601 | [6]; compound concentration: 1.56uM -0.043 | [6]; compound concentration: 3.13uM -0.312 | [6]; compound concentration: 6.25uM -0.126 | [6]; compound concentration: 12.5uM -0.217 | [6]; compound concentration: 25uM -0.282 | [6]; compound concentration: 50uM -0.514 | [6]; compound concentration: 100uM -0.706 | [7]; compound concentration: 0.78uM -0.284 | [7]; compound concentration: 1.56uM -0.221 | [7]; compound concentration: 3.13uM -0.211 | [7]; compound concentration: 6.25uM -0.266 | [7]; compound concentration: 12.5uM -0.486 | [7]; compound concentration: 25uM -0.463 | [7]; compound concentration: 50uM -0.588 | [7]; compound concentration: 100uM -0.763 | [8]; compound concentration: 0.78uM -0.0679 | [8]; compound concentration: 1.56uM -0.261 | [8]; compound concentration: 3.13uM -0.266 | [8]; compound concentration: 6.25uM -0.105 | [8]; compound concentration: 12.5uM -0.162 | [8]; compound concentration: 25uM -0.176 | [8]; compound concentration: 50uM -0.258 | [8]; compound concentration: 100uM -0.566 | [8]; compound concentration: 200uM -0.808 | [9]; compound concentration: 50uM -0.123 | [9]; compound concentration: 200uM -0.724 | [10]; compound concentration: 50uM -0.514 | [10]; compound concentration: 200uM -0.602 | [11]; compound concentration: 50uM -0.446 | [11]; compound concentration: 200uM -0.887 | [12]; compound concentration: 50uM -0.755 | [13]; compound concentration: 50uM -0.563 | [13]; compound concentration: 200uM -0.709 | [14]; compound concentration: 50uM -0.548 | [14]; compound concentration: 200uM -0.854 | [15]; compound concentration: 50uM -0.299 | [16]; compound concentration: 50uM -0.374 | [16]; compound concentration: 200uM -0.407 | [17]; compound concentration: 50uM -0.105 | [17]; compound concentration: 200uM -0.284 | [18]; compound concentration: 50uM -0.319 | [18]; compound concentration: 200uM -0.484 | [19]; compound concentration: 50uM -0.213 | [19]; compound concentration: 200uM -0.677 | [20]; compound concentration: 50uM -0.515 | [20]; compound concentration: 200uM -0.426
active: [2]; compound concentration: 200uM -1.25 | [6]; compound concentration: 200uM -1.18 | [7]; compound concentration: 200uM -1.11 | [12]; compound concentration: 200uM -1.2 | [15]; compound concentration: 200uM -1.11

ATXN3 (UniProt P54252)
Sequence of UniProt P54252 (P54252 whole entry): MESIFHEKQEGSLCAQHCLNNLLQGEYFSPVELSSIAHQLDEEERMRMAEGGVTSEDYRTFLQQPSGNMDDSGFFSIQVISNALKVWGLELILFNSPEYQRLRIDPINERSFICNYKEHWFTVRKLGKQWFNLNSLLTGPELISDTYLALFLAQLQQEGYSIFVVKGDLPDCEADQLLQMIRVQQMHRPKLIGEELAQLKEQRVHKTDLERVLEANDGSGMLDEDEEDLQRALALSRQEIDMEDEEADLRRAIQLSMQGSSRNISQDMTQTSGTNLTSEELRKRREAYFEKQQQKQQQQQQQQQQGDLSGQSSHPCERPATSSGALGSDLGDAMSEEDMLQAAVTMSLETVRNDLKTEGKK
inactive: [1]; compound concentration: 50uM -0.116 | [1]; compound concentration: 200uM -0.483 | [2]; compound concentration: 50uM -0.0445 | [2]; compound concentration: 200uM -0.365 | [3]; compound concentration: 50uM -0.35 | [4]; compound concentration: 50uM 0.199 | [4]; compound concentration: 200uM -0.212 | [5]; compound concentration: 50uM 0.00952 | [5]; compound concentration: 200uM -0.0594 | [6]; compound concentration: 0.78uM -0.108 | [6]; compound concentration: 1.56uM -0.213 | [6]; compound concentration: 3.13uM -0.478 | [6]; compound concentration: 6.25uM -0.165 | [6]; compound concentration: 12.5uM -0.236 | [6]; compound concentration: 25uM -0.301 | [6]; compound concentration: 50uM -0.18 | [6]; compound concentration: 100uM -0.156 | [6]; compound concentration: 200uM -0.285 | [7]; compound concentration: 0.78uM -0.286 | [7]; compound concentration: 1.56uM -0.107 | [7]; compound concentration: 3.13uM -0.24 | [7]; compound concentration: 6.25uM -0.0908 | [7]; compound concentration: 12.5uM -0.0507 | [7]; compound concentration: 25uM -0.218 | [7]; compound concentration: 50uM -0.0106 | [7]; compound concentration: 100uM -0.151 | [7]; compound concentration: 200uM -0.0598 | [8]; compound concentration: 0.78uM -0.183 | [8]; compound concentration: 1.56uM -0.0688
active: [3]; compound concentration: 200uM -1.37
